We go through 1 sequence from publication PMC7862700, “An all-to-all approach to the identification of sequence-specific readers for epigenetic DNA modifications on cytosine”.

What all share (test): DAPPL (digital affinity profiling via proximity ligation, sequencing); 10 mM Tris-HCl pH 7.5, 50 mM NaCl, 1 mM DTT, 4% glycerol, room temperature, 30 min; GST-TFs on glutathione beads, 16-mer random dsDNA library, 0.1% formaldehyde crosslink after washing; high values mean tight binding
Experiment [1] concerns the target T1, FEV (Homo sapiens, UniProt Q99581 1-238).
T1 sequence: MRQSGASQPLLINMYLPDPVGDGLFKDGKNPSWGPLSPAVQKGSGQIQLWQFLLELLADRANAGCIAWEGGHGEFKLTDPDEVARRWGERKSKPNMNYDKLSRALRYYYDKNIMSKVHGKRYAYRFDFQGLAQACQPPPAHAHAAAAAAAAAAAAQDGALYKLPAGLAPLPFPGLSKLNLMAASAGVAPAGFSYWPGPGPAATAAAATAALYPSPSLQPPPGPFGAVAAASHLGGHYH
Particulars: protein: recombinant; tags: N-terminal GST; dsDNA, one strand shown. In outline: (§1)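 Human transcription factors carrying a GST fusion were produced in yeast, bound to glutathione beads, tagged with DNA barcodes and pooled together with a tag-only sample. Each pool was held with 200 nmole of a random double-stranded 16-mer DNA library in Tris/NaCl/DTT/glycerol buffer for 30 min at room temperature, then washed, crosslinked in 0.1% formaldehyde, proximity-ligated with BsaI/T4 ligase (1 h, 37 °C), PCR-amplified and sequenced on an Illumina NextSeq500. Binding signal is the read frequency of each hexamer for a given factor divided by its frequency in the tag-only sample.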

In experiment [2] the target is ETV5 (Homo sapiens, UniProt P41161 1-510). Particulars: protein: recombinant; tags: N-terminal GST; dsDNA, one strand shown. In outline: as §1
Experiment [3] has as its target HSF1 (Homo sapiens, UniProt Q00613 1-529). The note with it: protein: recombinant; tags: N-terminal GST; chain copies: 3; dsDNA, one strand shown. An outline of the steps:
as §1

For experiment [4], the target named is T2, SPIC (Homo sapiens, UniProt Q8N5J4 1-248).
T2 sequence: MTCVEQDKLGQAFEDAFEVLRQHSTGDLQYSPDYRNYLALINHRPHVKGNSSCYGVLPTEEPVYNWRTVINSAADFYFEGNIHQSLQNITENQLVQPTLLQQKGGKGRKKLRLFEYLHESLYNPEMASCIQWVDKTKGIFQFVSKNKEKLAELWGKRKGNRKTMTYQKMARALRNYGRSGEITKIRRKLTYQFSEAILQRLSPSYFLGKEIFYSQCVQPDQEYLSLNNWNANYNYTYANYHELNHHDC
Particulars: protein: recombinant; tags: N-terminal GST; dsDNA, one strand shown. An outline of the steps:
as §1

Experiment [5] has as its target ELF4 (Homo sapiens, UniProt Q99607 1-663). Particulars: protein: recombinant; tags: N-terminal GST; dsDNA, one strand shown. An outline of the steps:
as §1

Experiment [6] addresses T3, ELK4 (Homo sapiens, UniProt P28324-2 1-405).
T3 sequence: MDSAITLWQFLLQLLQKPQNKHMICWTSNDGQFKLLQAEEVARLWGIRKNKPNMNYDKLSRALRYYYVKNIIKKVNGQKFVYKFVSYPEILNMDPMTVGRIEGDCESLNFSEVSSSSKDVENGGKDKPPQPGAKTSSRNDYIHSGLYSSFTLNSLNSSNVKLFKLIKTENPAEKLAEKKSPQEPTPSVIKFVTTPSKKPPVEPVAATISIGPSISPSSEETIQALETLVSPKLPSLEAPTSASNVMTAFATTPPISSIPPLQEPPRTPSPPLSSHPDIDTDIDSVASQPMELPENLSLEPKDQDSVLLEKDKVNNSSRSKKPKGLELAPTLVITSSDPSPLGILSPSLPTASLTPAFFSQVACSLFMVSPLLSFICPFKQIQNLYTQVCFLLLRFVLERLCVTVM
The note with it: protein: recombinant; tags: N-terminal GST; dsDNA, one strand shown. In outline: as §1

The target in experiment [7] is T4, ETV2 (Homo sapiens, UniProt O00321 1-342).
T4 sequence: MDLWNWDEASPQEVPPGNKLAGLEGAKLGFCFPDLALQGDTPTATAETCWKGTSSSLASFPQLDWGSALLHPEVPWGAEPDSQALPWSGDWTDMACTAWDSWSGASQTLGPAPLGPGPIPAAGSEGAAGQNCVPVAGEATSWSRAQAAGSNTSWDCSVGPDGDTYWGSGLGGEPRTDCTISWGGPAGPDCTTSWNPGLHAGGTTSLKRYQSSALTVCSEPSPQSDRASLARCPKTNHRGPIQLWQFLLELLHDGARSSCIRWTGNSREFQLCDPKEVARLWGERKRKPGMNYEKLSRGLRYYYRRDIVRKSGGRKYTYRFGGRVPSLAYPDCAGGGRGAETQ
The note with it: protein: recombinant; tags: N-terminal GST; dsDNA, one strand shown. An outline of the steps:
as §1

Experiment [8] deals with T5, ELF3 (Homo sapiens, UniProt P78545 1-371).
T5 sequence: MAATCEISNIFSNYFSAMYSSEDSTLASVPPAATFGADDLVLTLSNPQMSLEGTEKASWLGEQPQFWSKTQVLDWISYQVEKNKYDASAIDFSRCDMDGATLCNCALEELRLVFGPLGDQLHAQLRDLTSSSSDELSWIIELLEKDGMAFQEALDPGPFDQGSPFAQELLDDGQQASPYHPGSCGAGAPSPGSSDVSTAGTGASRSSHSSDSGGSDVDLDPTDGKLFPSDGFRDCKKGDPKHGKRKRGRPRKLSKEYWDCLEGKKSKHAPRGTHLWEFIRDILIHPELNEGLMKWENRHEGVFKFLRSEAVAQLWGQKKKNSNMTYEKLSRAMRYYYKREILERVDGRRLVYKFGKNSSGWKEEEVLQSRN
The note with it: protein: recombinant; tags: N-terminal GST; dsDNA, one strand shown. In outline: as §1

The target in experiment [9] is CRX (Homo sapiens, UniProt O43186 1-299). Particulars: protein: recombinant; tags: N-terminal GST; dsDNA, one strand shown. In outline:
as §1

Experiment [10] has as its target ETV1 (Homo sapiens, UniProt P50549 1-477). The note with it: protein: recombinant; tags: N-terminal GST; dsDNA, one strand shown. In outline: as §1
For experiment [11], the target named is T6, ERF (Homo sapiens, UniProt P50548 1-548).
T6 sequence: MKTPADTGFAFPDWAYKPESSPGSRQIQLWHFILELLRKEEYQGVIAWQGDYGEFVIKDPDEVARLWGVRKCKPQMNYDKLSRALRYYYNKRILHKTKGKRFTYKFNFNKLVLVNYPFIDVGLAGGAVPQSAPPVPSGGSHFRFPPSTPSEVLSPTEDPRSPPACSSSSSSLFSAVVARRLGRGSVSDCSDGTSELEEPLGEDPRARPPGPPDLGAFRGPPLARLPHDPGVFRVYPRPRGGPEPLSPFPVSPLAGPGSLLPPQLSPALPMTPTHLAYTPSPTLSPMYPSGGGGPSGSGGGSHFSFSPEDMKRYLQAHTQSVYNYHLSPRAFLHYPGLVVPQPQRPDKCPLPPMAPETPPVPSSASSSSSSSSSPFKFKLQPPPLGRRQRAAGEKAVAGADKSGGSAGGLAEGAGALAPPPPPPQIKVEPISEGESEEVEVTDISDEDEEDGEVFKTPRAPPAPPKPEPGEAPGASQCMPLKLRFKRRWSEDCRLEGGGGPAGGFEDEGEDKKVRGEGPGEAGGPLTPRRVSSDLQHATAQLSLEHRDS
The note with it: protein: recombinant; tags: N-terminal GST; dsDNA, one strand shown. An outline of the steps: as §1

For experiment [12], the target named is T7, ETV3L (Homo sapiens, UniProt Q6ZN32 1-361).
T7 sequence: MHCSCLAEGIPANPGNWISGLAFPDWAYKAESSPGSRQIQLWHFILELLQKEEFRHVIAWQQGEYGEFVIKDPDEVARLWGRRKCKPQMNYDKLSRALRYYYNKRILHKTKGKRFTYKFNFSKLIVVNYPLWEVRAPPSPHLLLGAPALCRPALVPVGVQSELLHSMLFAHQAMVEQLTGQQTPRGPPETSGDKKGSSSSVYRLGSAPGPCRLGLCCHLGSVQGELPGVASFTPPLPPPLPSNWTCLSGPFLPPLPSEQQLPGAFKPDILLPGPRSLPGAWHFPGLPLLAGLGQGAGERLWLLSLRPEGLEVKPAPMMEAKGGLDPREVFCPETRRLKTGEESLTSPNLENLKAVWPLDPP
Particulars: protein: recombinant; tags: N-terminal GST; dsDNA, one strand shown. An outline of the steps: as §1

The target of experiment [13] is T8, ETS2 (Homo sapiens, UniProt P15036 1-469).
T8 sequence: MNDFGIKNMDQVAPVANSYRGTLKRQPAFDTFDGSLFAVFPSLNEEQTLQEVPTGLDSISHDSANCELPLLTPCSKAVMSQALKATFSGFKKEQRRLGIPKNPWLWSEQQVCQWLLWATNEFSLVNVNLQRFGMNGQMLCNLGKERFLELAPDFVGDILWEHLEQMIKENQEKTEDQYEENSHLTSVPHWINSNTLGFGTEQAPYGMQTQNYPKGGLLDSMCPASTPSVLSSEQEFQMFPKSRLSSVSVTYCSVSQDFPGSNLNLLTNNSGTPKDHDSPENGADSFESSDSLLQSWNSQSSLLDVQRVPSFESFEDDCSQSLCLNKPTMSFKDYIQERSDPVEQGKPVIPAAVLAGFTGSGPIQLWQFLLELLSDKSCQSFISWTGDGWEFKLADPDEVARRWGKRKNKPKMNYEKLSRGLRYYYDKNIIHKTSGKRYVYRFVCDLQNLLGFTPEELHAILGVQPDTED
The note with it: protein: recombinant; tags: N-terminal GST; dsDNA, one strand shown. An outline of the steps: as §1

Experiment [14] addresses T9, SPDEF (Homo sapiens, UniProt O95238 1-335).
T9 sequence: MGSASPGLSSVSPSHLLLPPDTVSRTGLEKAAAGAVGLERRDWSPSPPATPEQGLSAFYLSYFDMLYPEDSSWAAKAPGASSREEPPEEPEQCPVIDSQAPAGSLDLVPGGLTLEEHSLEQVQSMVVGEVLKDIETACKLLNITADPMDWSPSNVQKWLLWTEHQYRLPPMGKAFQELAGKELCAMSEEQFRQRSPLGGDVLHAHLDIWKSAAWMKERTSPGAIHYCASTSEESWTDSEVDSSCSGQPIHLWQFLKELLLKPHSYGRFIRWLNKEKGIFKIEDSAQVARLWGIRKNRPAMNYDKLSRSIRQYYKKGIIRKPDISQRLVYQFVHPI
Particulars: protein: recombinant; tags: N-terminal GST; dsDNA, one strand shown. An outline of the steps:
as §1

The target of experiment [15] is T10, ETV7 (Homo sapiens, UniProt Q9Y603 1-341).
T10 sequence: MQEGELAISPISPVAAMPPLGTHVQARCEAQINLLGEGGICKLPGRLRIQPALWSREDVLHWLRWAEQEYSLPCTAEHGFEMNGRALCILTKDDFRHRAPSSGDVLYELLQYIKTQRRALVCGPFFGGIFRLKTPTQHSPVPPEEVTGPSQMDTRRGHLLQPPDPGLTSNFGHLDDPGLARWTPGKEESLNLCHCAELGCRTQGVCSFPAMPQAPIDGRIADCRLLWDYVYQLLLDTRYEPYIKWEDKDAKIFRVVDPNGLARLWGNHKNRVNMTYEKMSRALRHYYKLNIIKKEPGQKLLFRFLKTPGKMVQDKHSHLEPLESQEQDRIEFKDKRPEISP
The note with it: protein: recombinant; tags: N-terminal GST; dsDNA, one strand shown. An outline of the steps: as §1

The target in experiment [16] is T11, ELF5 (Homo sapiens, UniProt Q9UKW6-2 1-255).
T11 sequence: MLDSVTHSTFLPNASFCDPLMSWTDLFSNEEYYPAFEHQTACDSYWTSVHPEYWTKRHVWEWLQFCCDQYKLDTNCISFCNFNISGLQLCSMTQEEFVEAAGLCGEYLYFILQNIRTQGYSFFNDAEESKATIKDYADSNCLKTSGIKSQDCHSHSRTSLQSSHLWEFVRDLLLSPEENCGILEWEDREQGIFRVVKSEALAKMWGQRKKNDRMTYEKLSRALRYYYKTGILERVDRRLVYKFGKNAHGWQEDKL
Particulars: protein: recombinant; tags: N-terminal GST; dsDNA, one strand shown. In outline: as §1

Experiment [17] has as its target T12, ETV3 (Homo sapiens, UniProt P41162-2 1-143).
T12 sequence: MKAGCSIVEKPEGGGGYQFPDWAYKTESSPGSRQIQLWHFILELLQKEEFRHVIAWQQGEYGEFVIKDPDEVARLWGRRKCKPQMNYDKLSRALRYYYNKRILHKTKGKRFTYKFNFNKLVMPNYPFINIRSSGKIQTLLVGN
The note with it: protein: recombinant; tags: N-terminal GST; dsDNA, one strand shown. In outline: as §1

In experiment [18] the target is ETV6 (Homo sapiens, UniProt P41212 1-452). The note with it: protein: recombinant; tags: N-terminal GST; dsDNA, one strand shown. In outline: as §1
Sequence of ETV6 (P41212 whole entry): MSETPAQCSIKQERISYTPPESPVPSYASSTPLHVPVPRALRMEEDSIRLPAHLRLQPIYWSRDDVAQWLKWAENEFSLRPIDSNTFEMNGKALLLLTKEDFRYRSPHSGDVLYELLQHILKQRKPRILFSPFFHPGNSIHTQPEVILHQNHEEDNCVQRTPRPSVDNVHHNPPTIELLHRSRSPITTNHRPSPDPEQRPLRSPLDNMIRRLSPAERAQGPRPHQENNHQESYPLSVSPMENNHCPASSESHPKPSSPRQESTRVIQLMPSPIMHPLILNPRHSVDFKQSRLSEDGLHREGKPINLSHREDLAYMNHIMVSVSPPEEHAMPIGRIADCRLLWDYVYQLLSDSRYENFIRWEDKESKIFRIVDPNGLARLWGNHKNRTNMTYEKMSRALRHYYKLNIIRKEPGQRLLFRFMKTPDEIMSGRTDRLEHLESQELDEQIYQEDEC

Sequence of ELF4 (Q99607 whole entry): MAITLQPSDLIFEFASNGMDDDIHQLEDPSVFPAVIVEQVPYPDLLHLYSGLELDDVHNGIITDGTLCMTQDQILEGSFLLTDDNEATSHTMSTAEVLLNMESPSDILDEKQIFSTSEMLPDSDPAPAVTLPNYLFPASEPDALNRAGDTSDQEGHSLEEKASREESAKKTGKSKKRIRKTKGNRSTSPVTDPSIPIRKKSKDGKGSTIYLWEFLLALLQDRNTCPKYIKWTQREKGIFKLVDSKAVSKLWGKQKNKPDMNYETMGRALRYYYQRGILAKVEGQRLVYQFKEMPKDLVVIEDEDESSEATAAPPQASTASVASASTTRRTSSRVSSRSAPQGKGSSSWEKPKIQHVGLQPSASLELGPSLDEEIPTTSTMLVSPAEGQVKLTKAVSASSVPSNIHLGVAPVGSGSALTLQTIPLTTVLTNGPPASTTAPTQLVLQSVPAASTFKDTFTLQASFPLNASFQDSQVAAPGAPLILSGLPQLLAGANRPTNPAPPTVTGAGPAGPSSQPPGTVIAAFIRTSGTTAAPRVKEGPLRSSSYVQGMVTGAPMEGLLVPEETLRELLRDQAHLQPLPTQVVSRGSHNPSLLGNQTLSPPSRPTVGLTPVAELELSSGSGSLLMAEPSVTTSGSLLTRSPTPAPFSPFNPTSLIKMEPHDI
Sequence of ETV5 (P41161 whole entry): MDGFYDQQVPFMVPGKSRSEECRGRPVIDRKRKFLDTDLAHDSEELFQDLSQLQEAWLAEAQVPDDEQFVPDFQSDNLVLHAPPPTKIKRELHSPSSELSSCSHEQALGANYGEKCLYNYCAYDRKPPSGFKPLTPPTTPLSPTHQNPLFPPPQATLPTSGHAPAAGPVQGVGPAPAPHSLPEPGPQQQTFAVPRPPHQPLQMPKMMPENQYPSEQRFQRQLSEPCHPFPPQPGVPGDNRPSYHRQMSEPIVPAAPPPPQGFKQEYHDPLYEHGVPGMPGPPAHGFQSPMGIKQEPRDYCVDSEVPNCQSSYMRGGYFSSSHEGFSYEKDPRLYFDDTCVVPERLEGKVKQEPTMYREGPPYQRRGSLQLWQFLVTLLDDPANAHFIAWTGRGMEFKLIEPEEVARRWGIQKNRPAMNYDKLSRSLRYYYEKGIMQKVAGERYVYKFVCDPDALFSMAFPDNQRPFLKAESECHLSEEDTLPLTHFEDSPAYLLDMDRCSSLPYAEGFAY
Sequence of HSF1 (Q00613 whole entry): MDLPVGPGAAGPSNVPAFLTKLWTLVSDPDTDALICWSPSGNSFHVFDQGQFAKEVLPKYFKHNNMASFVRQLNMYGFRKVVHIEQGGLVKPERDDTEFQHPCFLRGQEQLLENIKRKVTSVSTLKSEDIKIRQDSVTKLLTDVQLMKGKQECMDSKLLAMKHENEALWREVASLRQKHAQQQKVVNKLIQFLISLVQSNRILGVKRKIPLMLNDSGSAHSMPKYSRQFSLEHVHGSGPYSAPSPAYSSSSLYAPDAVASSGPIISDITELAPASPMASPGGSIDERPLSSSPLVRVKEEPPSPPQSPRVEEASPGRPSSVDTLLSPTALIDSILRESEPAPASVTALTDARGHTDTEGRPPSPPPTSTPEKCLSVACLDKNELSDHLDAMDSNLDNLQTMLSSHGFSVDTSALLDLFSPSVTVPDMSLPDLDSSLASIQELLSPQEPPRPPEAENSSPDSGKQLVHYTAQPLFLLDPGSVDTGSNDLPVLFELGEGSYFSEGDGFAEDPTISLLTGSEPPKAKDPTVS
Sequence of ETV1 (P50549 whole entry): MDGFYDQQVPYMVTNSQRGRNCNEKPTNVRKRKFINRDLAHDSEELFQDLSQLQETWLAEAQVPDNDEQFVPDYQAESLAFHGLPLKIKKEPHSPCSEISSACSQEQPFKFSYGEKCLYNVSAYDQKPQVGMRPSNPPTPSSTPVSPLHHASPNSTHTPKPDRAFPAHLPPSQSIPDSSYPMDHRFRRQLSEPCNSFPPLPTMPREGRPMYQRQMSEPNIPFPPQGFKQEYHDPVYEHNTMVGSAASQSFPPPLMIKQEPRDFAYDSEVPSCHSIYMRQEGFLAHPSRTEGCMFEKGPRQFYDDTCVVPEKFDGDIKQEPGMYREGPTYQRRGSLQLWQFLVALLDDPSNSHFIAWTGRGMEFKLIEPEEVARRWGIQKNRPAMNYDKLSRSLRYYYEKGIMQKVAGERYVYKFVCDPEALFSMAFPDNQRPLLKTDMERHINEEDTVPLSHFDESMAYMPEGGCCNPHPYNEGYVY
Sequence of CRX (O43186 whole entry): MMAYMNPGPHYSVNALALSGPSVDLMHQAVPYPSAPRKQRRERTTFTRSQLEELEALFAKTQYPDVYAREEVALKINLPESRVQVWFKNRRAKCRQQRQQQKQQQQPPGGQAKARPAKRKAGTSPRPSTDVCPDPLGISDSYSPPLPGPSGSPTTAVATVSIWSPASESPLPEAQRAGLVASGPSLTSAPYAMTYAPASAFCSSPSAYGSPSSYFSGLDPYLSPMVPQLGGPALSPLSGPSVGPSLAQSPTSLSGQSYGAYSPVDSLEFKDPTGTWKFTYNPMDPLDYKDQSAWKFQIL

As to ATAAAT, the binding signal in experiment [1] is 1.11 fold enrichment (6-mer frequency, TF over GST control); in [2], 1.22 fold enrichment (6-mer frequency, TF over GST control); in experiment [3], 1.41 fold enrichment (6-mer frequency, TF over GST control); in experiment [4], 1.16 fold enrichment (6-mer frequency, TF over GST control); in experiment [5], 1.16 fold enrichment (6-mer frequency, TF over GST control); in experiment [6], 1.17 fold enrichment (6-mer frequency, TF over GST control). For the same sequence, the binding signal was 1.13 fold enrichment (6-mer frequency, TF over GST control) in experiment [7]; 1.24 fold enrichment (6-mer frequency, TF over GST control) in experiment [8]; 1.75 fold enrichment (6-mer frequency, TF over GST control) in experiment [9]; 1.13 fold enrichment (6-mer frequency, TF over GST control) in experiment [10]; 1.19 fold enrichment (6-mer frequency, TF over GST control) in experiment [11]; 1.18 fold enrichment (6-mer frequency, TF over GST control) in [12]. The binding signal was 1.19 fold enrichment (6-mer frequency, TF over GST control) in experiment [13]; 1.17 fold enrichment (6-mer frequency, TF over GST control) in [14]; 1.14 fold enrichment (6-mer frequency, TF over GST control) in experiment [15]; 1.08 fold enrichment (6-mer frequency, TF over GST control) in [16]; 1.19 fold enrichment (6-mer frequency, TF over GST control) in experiment [17]; 1.25 fold enrichment (6-mer frequency, TF over GST control) in [18].
